Screens: PubChem, National Center for Advancing Translational Sciences (NCATS)
Tau fluor counter – counter-screen for tau fibril formation inhibitors. 280,000 tested, 0.93% active. Potency, µM (highest dose often 57.7 µM). AID 1463. tau K18 P301L Alexa594 fluorescence, heparin fibrillization; further: nearly all actives have a fitted effect of over 55% in size
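Human tau K18 P301L (15 uM unlabeled, 0.24 uM Alexa 594-labeled) in 100 mM sodium acetate pH 7 with 20 uM heparin, 6 hr at 37 C. ThT 30 uM added, 1 hr ambient; Alexa 594 FP and total fluorescence read at 555/632 nm.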
Tau FP inhib – inhibitors of human tau fibril formation. K18 P301L tau heparin fibrillization, Alexa594 FP, 6 h. Potency, µM (doses to about 57.7 µM), most hits filed as inhibitors. 280,000 tested, 0.39% active; further: nearly all actives have a fitted effect of over 55% in size
Target sequence (P10636 561-689 P618L limits assumed): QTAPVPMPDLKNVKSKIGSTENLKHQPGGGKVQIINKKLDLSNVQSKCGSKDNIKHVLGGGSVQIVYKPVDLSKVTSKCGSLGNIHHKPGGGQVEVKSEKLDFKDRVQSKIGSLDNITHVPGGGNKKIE
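K18 P301L tau (15 uM unlabeled/0.24 uM Alexa 594-labeled, final) + compound + heparin 20 uM final; 100 mM NaOAc pH 7; 6 hr 37 C; ThT 30 uM final added, 1 hr RT; FP ex 555/em 632 nm.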
Tau ThT inhib – inhibitors of human tau fibril formation, thioflavin T binding. recombinant tau K18 P301L, heparin-induced fibrillization, ThT fluorescence. P10636. 270,000 tested, 2.1% active. Potency, µM (highest dose often 57.4 µM), most hits filed as inhibitors; further: nearly all actives have a fitted effect of over 55% in size
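Fibril formation assay: tau K18 P301L at 15 uM with trace Alexa 594 label, heparin inducer 20 uM, pH 7 sodium acetate buffer, 37 C for 6 hr; endpoint ThT signal.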
FBPA coupling cs – coupling enzyme interference in Giardia aldolase counter-screen. 290,000 tested, 0.67% active. activity change, negative = inhibition, % at 58.2 µM, hits read low. coupling enzyme system counterscreen, AmpLite Red fluorescence. AID 2472; in the data active means activity change below about -30%
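Final compound at 57.5 uM, incubated 10 min at RT with coupling enzyme reagent (glyceraldehyde-3-phosphate), then 20 min with substrate and AmpLite Red detection. Fluorescence read at 525/598 nm; tests interference with the coupling assay, not aldolase inhibition.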
Sfp inh – blocks B. subtilis Sfp PPTase activity | Q9F4F7 | Biochemical Sfp PPTase activity, qHTS | Potency, µM, actives largely listed as inhibitors | 310,000 tested, 3.5% active | AID 1490;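 further: the enzyme is Sfp with the accession as filed and its product quenches rhodamine fluorescence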
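Fluorescence-quenching assay: 15 nM Sfp-PPTase preincubated 15 min at room temperature with compound, then 5 uM rhodamine-CoA and 12.5 uM BHQ-2-labelled YbbR peptide added. Fluorescence (ex 525/em 598 nm) read at start and after 30 min; difference gives rate.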
Of the large screens only hits and unclear results are named; the others gave an inactive call; ! = repeats disagree; [ ] = another dose, or the depositor's remark. Compounds with a hit are over-represented: about 5.2% of the library has one in this group of screens. Unless noted, the call rests on the fitted dose curve; in most records, active means well fitted curve in the direction sought with a large enough effect; inconclusive means small, poorly fitted or top-dose-only effect, or another doubt; inactive means no such curve, though single readings can be large; an effect the other way counts as inactive or inconclusive.

CCn1c(SCc2nc(-c3ccccc3)no2)nnc1-c1ccco1	Sfp inh 79µM
O=C(/C=C/c1ccc(Cl)c([N+](=O)[O-])c1)Nc1ccc(N2CCCC2)c(Cl)c1	Tau fluor counter inconclusive, Tau ThT inhib 1µM
CCOC(=O)Cc1csc(NC(=O)/C=C/c2ccco2)n1	Sfp inh 71µM (no result: Tau ThT inhib)
O=S(=O)(c1ccc(NC(=S)N/N=C/c2ccc(O)c(O)c2)cc1)N1CCOCC1	Tau fluor counter inconclusive, Tau ThT inhib inconclusive
CCC(c1nnnn1CCOC)N(Cc1cc2c(C)cc(C)cc2[nH]c1=O)CC1CCCO1 (stereo not drawn)	none
CC(C)CNS(=O)(=O)c1ccc(CCC(=O)NCc2ccco2)cc1	Tau FP inhib inconclusive, Tau ThT inhib inconclusive, Sfp inh 39.8µM
CC(=O)c1ccc(-c2nc3ccccc3n2C)o1	Tau ThT inhib inconclusive, Sfp inh 40µM
CCCC(c1nnnn1CCOC)N(Cc1cc2cc(C)c(C)cc2[nH]c1=O)CC1CCCO1 (stereo not drawn)	FBPA coupling cs -41.4, Sfp inh 10µM
Cc1ccc(C(=O)NC(=S)Nc2c(C)ccc3nsnc23)cc1	Sfp inh 35.5µM
Cc1cccc(-n2c(C)cc(C(=O)C(=O)Nc3ccccc3F)c2C)c1C	none (no result: FBPA coupling cs, Sfp inh)
COC(=O)c1ccccc1CSc1nsc(C)c1C#N	Sfp inh 50µM (no result: Tau fluor counter, Tau FP inhib, Tau ThT inhib)
O=C(N/N=C/c1cccc2ccccc12)c1cc2ccccc2o1	none (no result: Tau fluor counter, Tau FP inhib, Tau ThT inhib)
N#CC(C#N)=C1C=CC=CN1/C(=C\c1ccco1)C(=O)c1ccccc1	Tau fluor counter inconclusive, Tau FP inhib 20µM, Tau ThT inhib 14µM, Sfp inh 16µM
CCOc1ccc2c(c1)nc(SCC(=O)c1ccc(Br)s1)n2C	Tau ThT inhib inconclusive, Sfp inh 32µM
Cc1ccc2c(CC(=O)N(Cc3ccc(Cl)cc3)Cc3ccco3)coc2c1	Tau ThT inhib inconclusive (no result: FBPA coupling cs, Sfp inh)
c1ccc(-c2nc(-c3ccccc3)c(NC3CCCCC3)o2)cc1	Tau ThT inhib inconclusive
CCOc1cccc(C(=O)N(Cc2ccc(C)o2)C2CCS(=O)(=O)C2)c1 (stereo not drawn)	none (no result: FBPA coupling cs, Sfp inh)
CCN(c1ccccc1)S(=O)(=O)c1nnc(NC(=O)c2ccccc2)s1	Tau ThT inhib 15.8µM (no result: FBPA coupling cs, Sfp inh)
N#CC1=C2SCN(Cc3ccco3)CN2C(=O)CC1c1ccc(Cl)cc1 (stereo not drawn)	Tau FP inhib inconclusive, Tau ThT inhib 17.8µM, Sfp inh 2.51µM
O=c1cc(-c2ccc([N+](=O)[O-])cc2)nc2cc(-c3ccc(Cl)cc3)[nH]n12	Tau fluor counter inconclusive, Tau ThT inhib 2.24µM
Clc1ccc(OCc2nn3c(C4CCCCC4)nnc3s2)cc1	Sfp inh 20µM
Cc1c(CCC(=O)NCCc2ccccc2F)c(=O)oc2cc(O)ccc12	Tau fluor counter inconclusive, Tau ThT inhib inconclusive (no result: FBPA coupling cs, Sfp inh)
Cc1cc(C(=O)Nc2sc(C)c(C)c2C#N)no1	Tau ThT inhib inconclusive
Cc1ccc(N2CC3=C(C2=O)C(c2ccc(Br)cc2)NC(=O)N3C)cc1 (stereo not drawn)	none (no result: FBPA coupling cs, Sfp inh)
CCC(C)(C)NC(=O)CN(Cc1ccccc1Cl)C(=O)CCC(=O)Nc1cc(C)ccn1	Tau ThT inhib inconclusive, Sfp inh 20µM
Cc1nc2cc(NS(=O)(=O)c3ccc(Br)cc3)ccc2n1C	none
CCOc1ccc(OCCn2c(=S)[nH]c3ccccc32)cc1	none (no result: Tau fluor counter, Tau FP inhib, Tau ThT inhib)
COC(=O)CCC(=O)OC1(C)C(=O)C=C2C=C(C3CC3)N(Cc3ccco3)C=C2C1=O (stereo not drawn)	Tau ThT inhib inconclusive
CO[C@@H]1COC(=O)[C@@H](CCSC)NC(=O)C/C=C\[C@@H](C)COC(=O)[C@H](C)NC(=O)C/C=C\[C@H]1C	Tau FP inhib inconclusive
O=[N+]([O-])c1cc(Cc2ccccc2)cc(C=Nc2ccc(N3CCOCC3)cc2)c1O	Tau fluor counter inconclusive, Tau FP inhib inconclusive, Tau ThT inhib 10µM
Cn1cc(C(=O)c2ccccc2)cc1-c1nc2ccccc2n1C	none
CCCN=C(N)NCCC[C@H](N)C(=O)O	none
Clc1ccccc1-c1nnc2sc(C3COc4ccccc4O3)nn12 (stereo not drawn)	Tau ThT inhib inconclusive, Sfp inh 18µM
COc1ccc2c(c1)-c1nc(/N=C/c3cccc(OC)c3O)sc1CC2	none
